Results taken from PubChem BioAssay (NCI).
About 79,000 compounds went through this panel and 15% of them were active in at least one assay; those are over-represented in the sample as a whole. The source made the active and inactive calls. Rule as the data show it: active = growth inhibition above about 70%; inactive = the rest.

How the values were obtained:
[1] = NCI Yeast Anticancer Drug Screen. Data for the wt2 strain (AID 169);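 also: 0% = growth of vehicle-treated yeast cultures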; settings: S. cerevisiae wt2 strain growth inhibition, hits give high values
Outline: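 Yeast cells were exposed to test compounds, and growth inhibition was measured relative to vehicle-treated controls.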

[2] = NCI Yeast Anticancer Drug Screen. Data for the mlh1 strain (AID 171);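 also: 0% = growth of vehicle-treated control cultures of the same strain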; settings: S. cerevisiae mlh1 strain growth inhibition, hits give high values
Outline: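 Yeast carrying a defined genetic alteration in DNA damage repair or cell cycle control were exposed to test compounds. Growth inhibition was measured relative to vehicle-treated controls.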

[3] = NCI Yeast Anticancer Drug Screen. Data for the sgs1 strain (AID 173);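 also: 0% = growth of vehicle-only control cultures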; settings: S. cerevisiae sgs1 mutant, hits give high values
Outline: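 Yeast mutant strains carrying defined defects in DNA damage repair or cell cycle control were exposed to test compounds. Growth inhibition was scored against vehicle-treated controls.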

[4] = NCI Yeast Anticancer Drug Screen. Data for the mlh1 rad18 strain (AID 175); settings: S. cerevisiae mlh1 rad18 strain growth inhibition, hits give high values
Outline: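 Growth inhibition of the yeast strain was measured after compound exposure and expressed relative to vehicle-treated controls. The strain carries defined defects in DNA damage repair.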

[5] = NCI Yeast Anticancer Drug Screen. Data for the rad18 strain (AID 177); settings: S. cerevisiae rad18 mutant growth inhibition, hits give high values
Outline: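 Yeast carrying a defined DNA damage repair alteration were exposed to compounds. Growth inhibition was expressed relative to vehicle-treated controls.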

[6] = NCI Yeast Anticancer Drug Screen. Data for the rad52 strain (AID 147);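 also: 0% = growth of vehicle-treated control cultures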; settings: S. cerevisiae rad52 mutant growth inhibition, hits give high values
Outline: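 Yeast strain carrying a DNA damage repair alteration was exposed to test compounds. Growth inhibition was measured relative to vehicle-treated controls.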

[7] = NCI Yeast Anticancer Drug Screen. Data for the wt1 strain (AID 149);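 also: 0% = growth of vehicle-treated wt1 cultures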; settings: S. cerevisiae wt1 strain (SPY 50644) growth inhibition, hits give high values
Outline: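 The wt1 strain was treated with compounds, and growth was compared with vehicle-treated cultures to give inhibition.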

[8] = NCI Yeast Anticancer Drug Screen. Data for the rad50EPP+ strain (AID 151);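 also: 0% = growth of vehicle-treated control cultures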; settings: S. cerevisiae rad50 mutant strain, hits give high values
Outline: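 Yeast strain carrying rad50 alteration (rad50EPP+) exposed to compounds; growth inhibition measured relative to vehicle-treated controls.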

[9] = NCI Yeast Anticancer Drug Screen. Data for the mgt1 strain (AID 153); settings: S. cerevisiae mgt1 mutant growth inhibition, hits give high values
Outline: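 Yeast mgt1 strain (DNA repair/cell-cycle alteration panel) exposed to compounds; growth inhibition measured relative to vehicle-treated controls.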

[10] = NCI Yeast Anticancer Drug Screen. Data for the rad50 strain (AID 155);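 also: 0% = growth of vehicle-only cultures of the same strain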; settings: S. cerevisiae rad50 strain growth inhibition, hits give high values
Outline: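 Cells are treated with compound, grown, and their growth is then scored against vehicle-only cultures of the same repair-deficient yeast strain.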

[11] = NCI Yeast Anticancer Drug Screen. Data for the mec2-1 strain (AID 157); settings: S. cerevisiae mec2-1 strain, hits give high values
Outline: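 mec2-1 yeast strain, carrying an alteration in DNA damage repair or cell cycle control, was exposed to compounds; growth inhibition was measured relative to vehicle-treated controls.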

[12] = NCI Yeast Anticancer Drug Screen. Data for the rad14 strain (AID 159);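 also: 0% = growth of vehicle-treated control cultures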; settings: S. cerevisiae rad14 strain growth inhibition, hits give high values
Outline: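 Readout: yeast growth inhibition, referenced to vehicle-only cultures. Strain bears a defined alteration in DNA damage repair.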

[13] = NCI Yeast Anticancer Drug Screen. Data for the sgs1 mgt1 strain (AID 161);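 also: 0% = growth of cultures given vehicle only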; settings: S. cerevisiae sgs1 mgt1 strain, hits give high values
Outline: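 Growth of a repair-deficient yeast mutant was monitored after compound treatment and expressed as inhibition relative to vehicle-treated cultures.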

[14] = NCI Yeast Anticancer Drug Screen. Data for the CLN2oe strain (AID 163);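 also: 0% = growth of vehicle-only control cultures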; settings: S. cerevisiae CLN2oe strain, hits give high values
Outline: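 Yeast cells carrying a defined cell-cycle control alteration were exposed to test compounds. Growth inhibition was scored against vehicle-treated control cultures.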

[15] = NCI Yeast Anticancer Drug Screen. Data for the cln2 rad14 strain (AID 165);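 also: 0% = growth equal to vehicle treated cultures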; settings: S. cerevisiae cln2 rad14 strain, hits give high values
Outline: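 Yeast carrying cln2 and rad14 alterations (cell cycle control and DNA damage repair) were exposed to compounds. Growth inhibition was measured against vehicle-treated controls.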

[16] = NCI Yeast Anticancer Drug Screen. Data for the bub3 strain (AID 167); settings: S. cerevisiae bub3 mutant strain, hits give high values
Outline: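 Part of a panel of yeast mutants defective in DNA damage repair or cell cycle regulation. Each strain is grown with compound, and inhibition is calculated relative to solvent-treated cultures.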

[17] = at 5.0 µM (retest, dose inferred, filed as 0.5)
[18] = at 50.0 µM (retest, dose inferred, filed as 5.0)

Measured: growth inhibition

CCOC(=O)C(Cc1c2ccccc2cc2ccccc12)(NC(C)=O)C(=O)OCC
active: [4]; at 50.0 µM 86.9%
inactive: [1]; at 1.2 µM -2% | [1]; at 3.7 µM -3% | [1]; at 11.0 µM -4% | [1]; at 33.0 µM -2% | [1]; at 100.0 µM -2% | [2]; at 1.2 µM 0% | [2]; at 3.7 µM 0% | [2]; at 11.0 µM -3% | [2]; at 33.0 µM -2% | [2]; at 100.0 µM 0% | [3]; at 1.2 µM -1% | [3]; at 3.7 µM 1% | [3]; at 11.0 µM -1% | [3]; at 33.0 µM 5% | [3]; at 100.0 µM 9% | [4]; [17] -11% | [4]; [18] 35% | [5]; at 1.2 µM -5% | [5]; at 3.7 µM -1% | [5]; at 11.0 µM -1% | [5]; at 33.0 µM 0% | [5]; at 100.0 µM 3%

c1ccc2c(c1)ccn2CCc1c[nH]c2ccccc12
active: [6]; at 100.0 µM 97% | [7]; at 100.0 µM 95% | [9]; at 100.0 µM 96% | [10]; at 50.0 µM 91% | [10]; at 100.0 µM 98% | [11]; at 50.0 µM 93.4% | [11]; at 100.0 µM 96% | [12]; at 100.0 µM 97% | [14]; at 100.0 µM 95% | [15]; at 50.0 µM 91.7% | [16]; at 33.0 µM 79% | [16]; [18] 70% | [16]; at 50.0 µM 89.7% | [16]; at 100.0 µM 95% | [1]; at 100.0 µM 97% | [2]; at 100.0 µM 97% | [3]; at 100.0 µM 95% | [4]; at 50.0 µM 91.4% | [5]; at 100.0 µM 98%
inactive: [6]; at 1.2 µM -35% | [6]; at 3.7 µM -37% | [6]; at 11.0 µM -20% | [6]; at 33.0 µM 31% | [7]; at 1.2 µM -16% | [7]; at 3.7 µM -31% | [7]; at 11.0 µM -19% | [7]; at 33.0 µM 21% | [8]; at 1.2 µM -33% | [8]; at 3.7 µM -5% | [8]; at 11.0 µM 23% | [8]; at 33.0 µM 41% | [8]; at 100.0 µM 55% | [9]; at 1.2 µM -26% | [9]; at 3.7 µM -26% | [9]; at 11.0 µM -4% | [9]; at 33.0 µM 33% | [10]; at 1.2 µM -20% | [10]; at 3.7 µM -20% | [10]; [17] -13% | [10]; at 11.0 µM -5% | [10]; at 33.0 µM 34% | [10]; [18] 48% | [11]; at 1.2 µM -24% | [11]; at 3.7 µM -23% | [11]; [17] -5% | [11]; at 11.0 µM -27% | [11]; at 33.0 µM 0% | [11]; [18] 1% | [12]; at 1.2 µM -16% | [12]; at 3.7 µM -29% | [12]; at 11.0 µM -28% | [12]; at 33.0 µM 6% | [13]; [17] -10% | [13]; [18] 25% | [13]; at 50.0 µM 57.9% | [14]; at 1.2 µM 7% | [14]; at 3.7 µM 21% | [14]; at 11.0 µM 12% | [14]; at 33.0 µM 48% | [15]; [17] -1% | [15]; [18] 52% | [16]; at 1.2 µM 15% | [16]; at 3.7 µM 18% | [16]; [17] -19% | [16]; at 11.0 µM 39% | [1]; at 1.2 µM -29% | [1]; at 3.7 µM -28% | [1]; at 11.0 µM -20% | [1]; at 33.0 µM 20% | [2]; at 1.2 µM -18% | [2]; at 3.7 µM -14% | [2]; at 11.0 µM -6% | [2]; at 33.0 µM 15% | [3]; at 1.2 µM -38% | [3]; at 3.7 µM -38% | [3]; at 11.0 µM -20% | [3]; at 33.0 µM 20% | [4]; [17] 3% | [4]; [18] 51% | [5]; at 1.2 µM -42% | [5]; at 3.7 µM -46% | [5]; at 11.0 µM -23% | [5]; at 33.0 µM 9%

O=C1NC(c2cccc(OCc3ccccc3)c2)Nc2ccccc21 (centres undefined)
inactive: [6]; at 1.2 µM 16% | [6]; at 3.7 µM 20% | [6]; at 11.0 µM 19% | [6]; at 33.0 µM 14% | [6]; at 100.0 µM 6% | [7]; at 1.2 µM -10% | [7]; at 3.7 µM -20% | [7]; at 11.0 µM -22% | [7]; at 33.0 µM -26% | [7]; at 100.0 µM -5% | [8]; at 1.2 µM -3% | [8]; at 3.7 µM 10% | [8]; at 11.0 µM 0% | [8]; at 33.0 µM 6% | [8]; at 100.0 µM 16% | [9]; at 1.2 µM -7% | [9]; at 3.7 µM -19% | [9]; at 11.0 µM -35% | [9]; at 33.0 µM -22% | [9]; at 100.0 µM -51% | [10]; at 1.2 µM 12% | [10]; at 3.7 µM 12% | [10]; [17] 49% | [10]; at 11.0 µM 8% | [10]; at 33.0 µM 6% | [10]; at 100.0 µM -9% | [11]; at 1.2 µM 13% | [11]; at 3.7 µM 11% | [11]; [17] 42% | [11]; at 11.0 µM 6% | [11]; at 33.0 µM 5% | [11]; at 100.0 µM 0% | [12]; at 1.2 µM -6% | [12]; at 3.7 µM -14% | [12]; at 11.0 µM -11% | [12]; at 33.0 µM -19% | [12]; at 100.0 µM -17% | [13]; [17] 5% | [13]; [18] 35% | [13]; at 50.0 µM 63.9% | [14]; at 1.2 µM -4% | [14]; at 3.7 µM -9% | [14]; at 11.0 µM -5% | [14]; at 33.0 µM -7% | [14]; at 100.0 µM 1% | [15]; [17] 35% | [15]; [18] 38% | [15]; at 50.0 µM 32.5% | [16]; at 1.2 µM 6% | [16]; at 3.7 µM 14% | [16]; [17] 20% | [16]; at 11.0 µM 8% | [16]; at 33.0 µM 4% | [16]; [18] 32% | [16]; at 50.0 µM 67.8% | [16]; at 100.0 µM 1% | [1]; at 1.2 µM -5% | [1]; at 3.7 µM -11% | [1]; at 11.0 µM -7% | [1]; at 33.0 µM -14% | [1]; at 100.0 µM 3% | [2]; at 1.2 µM 1% | [2]; at 3.7 µM 1% | [2]; at 11.0 µM 5% | [2]; at 33.0 µM -4% | [2]; at 100.0 µM -14% | [3]; at 1.2 µM 2% | [3]; at 3.7 µM 0% | [3]; at 11.0 µM -7% | [3]; at 33.0 µM -6% | [3]; at 100.0 µM -14% | [4]; [17] 36% | [4]; at 50.0 µM 65.2% | [5]; at 1.2 µM -6% | [5]; at 3.7 µM -18% | [5]; at 11.0 µM -26% | [5]; at 33.0 µM -21% | [5]; at 100.0 µM -37%
active: [10]; [18] 81% | [10]; at 50.0 µM 84.3% | [11]; [18] 74% | [11]; at 50.0 µM 77.8% | [4]; [18] 71%
